This is a sample that favours compounds with a hit; in the whole collection about 19% have one here.
IL1B secr inh: inhibitors of inflammasome signaling (IL-1 beta secretion). THP-1 LPS/ATP IL-1B secretion, AlphaLISA, 16 h; hits give low values. activity change, % at 57.5 µM. 360,000 tested, 4.7% active. AID 743279; in the data active = activity change below about -50%; inconclusive = mostly about -30% to -49%
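Secreted IL-1B measured by AlphaLISA bead assay after 16 h compound exposure of THP-1 cells; compounds (final up to 57.5 uM) added 1 h before LPS (250 ng/mL) and ATP (1.25 mM) stimulation; lower signal means less secretion.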
HT1080 IDH1KD tx: HT-1080 IDH1 knockdown cell toxicity (counter line); HT-1080 IDH1 knockdown viability, ATP luminescence, 48 h; 360,000 tested, 2% active; AID 686971; Potency, µM (series often up to 46.1 µM), for inactives: at the top dose activity, negative = toxicity, usual class: cytotoxic;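 note: potency is the fitted concentration of half-maximal effect; 0% = DMSO wells and -100% = cell-free medium wells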
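Using the IDH1-knockdown HT-1080 line run in the same batch and compound series as the NT line, viability after 48 h at 37 °C was determined by CellTiter-Glo luminescence and expressed as % activity.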
TDP1 cell noCPT: qHTS for Inhibitors of human tyrosyl-DNA phosphodiesterase 1 (TDP1): qHTS in cells in absence of CPT | DT40 Tdp1-/- hTDP1 cells, no CPT, ATP luminescence, 48 h | Potency, µM (top dose mostly 46.2 µM), without a hit: top-dose activity change, negative = growth inhibition, usual class: inhibitors | 420,000 tested, 15% active | AID 686978, 2013; note: potency is the fitted concentration of half-maximal effect; nearly all actives have a fitted effect of over 55% in size
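Stably hTDP1-transfected Tdp1-null chicken DT40 cells were treated with library compounds minus camptothecin and grown for at least 48 hr at 37 °C, after which cellular ATP was quantified by luminescence.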
ELG1 DNA repair: ELG1-dependent DNA repair inhibition | HEK293T ELG1-luciferase reporter, luminescence, 16 h; DNA damage induced by 5-fluorouridine | Potency, µM (top dose mostly 46.1 µM), inactives show at the top dose activity change, negative = inhibition, hits mostly inhibitors | 330,000 tested, 2.3% active; note: potency is the fitted concentration of half-maximal effect; nearly all actives have a fitted effect of over 55% in size
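Step one: seed 2,000 cells per well. Step two: pin-transfer compound or DMSO alongside 5-fluorouridine. Step three: incubate 16 hr, 37 °C, 5% CO2. Step four: add ONE-Glo, wait 30 min, read luminescence.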
TDP1 cell CPT: DT40-hTDP1 cell growth loss with CPT; chicken DT40 Tdp1-/-;hTDP1 cells + 20 nM CPT, ATP luminescence, 48 h; Potency, µM (series often up to 46.2 µM), without a hit: at the highest dose activity change, negative = growth inhibition, hits mostly inhibitors; 420,000 tested, 12% active; AID 686979; note: potency is the fitted concentration of half-maximal effect; nearly all actives have a fitted effect of over 55% in size
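Chicken DT40 Tdp1-/- cells stably complemented with human TDP1 were seeded at 400 cells/well in medium containing 20 nM camptothecin, exposed to pin-transferred compounds, and grown at 37 °C for at least 48 hr. Viability was read as ATP luminescence.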
HT1080NT lethal: kills 2HG-producing HT-1080-NT fibrosarcoma cells; HT-1080-NT fibrosarcoma viability, CellTiter-Glo ATP luminescence, 48 h; Potency, µM (top dose mostly 46.1 µM), without a hit: at the top dose activity, negative = less viability, hits mostly cytotoxic; 360,000 tested, 1.6% active;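 note: NT is the 2HG producing partner of a matched IDH1 knockdown line; potency is the fitted concentration of half-maximal effect; 0% = DMSO-treated cells and -100% = media-only wells without cells; nearly all actives have a fitted effect of over 55% in size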
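A 48-hour cytotoxicity screen used HT-1080-NT cells plated 2 hours before compound delivery. ATP-based CellTiter-Glo luminescence measured viability, normalized to DMSO and no-cell controls.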
Numbers without * were called inactive; ? = inconclusive; / = no result shown; [ ] = dose if it differs, or a comment. Unless noted, calls come from the whole dose curve; as a rule, active = well fitted curve in the direction sought with a large enough effect; inconclusive = small, poorly fitted or top-dose-only effect, or another doubt; inactive = no such curve, though single readings can be large; an effect the other way counts as inactive or inconclusive. Unless noted, % is set by controls: 0 for no effect and ±100 for the full control effect.

SMILES	IL1B secr inh	HT1080 IDH1KD tx	TDP1 cell noCPT	ELG1 DNA repair	TDP1 cell CPT	HT1080NT lethal
CCOc1ccc(S(=O)(=O)N2CCN(C(=O)c3cc(C4CC4)nn3-c3ccccc3)CC2)cc1	-24.7	-13.6%	18.4µM*	?	20.6µM*	-0.5%
O=C(NCc1cccs1)c1noc2c1CCCC2	12.7	17.8µM*	?	15.8%	?	?
CCc1ccc(CNC(=O)C2CCCN(c3nn4cc(-c5ccc(F)cc5)nc4s3)C2)cc1 (centres undefined)	/	/	16.4µM*	/	16.4µM*	/
CCCCN(CCCC)S(=O)(=O)c1ccc(N2CCCC2=O)c([N+](=O)[O-])c1	15.5	-16.0%	20.6µM*	/	?	0.8%
COc1ccc(C(CNC(=O)c2cccc(N(C)C)c2)N2CCCC2)cc1 (centres undefined)	-15.0	0.4%	?	6.7%	23.1µM*	1.1%
CC(C)Cn1nc(NC(=O)c2ccco2)c2cc3ccccc3nc21	39.7	14.6%	13µM*	?	14.6µM*	-5.5%
Cc1sc2ncnc(N3CCC(C(=O)Nc4nc(-c5ccc(F)cc5)cs4)CC3)c2c1C	13.7	-22.3%	16.4µM*	-1.1%	?	-1.8%
CSCCNC(=O)C1(C)CCN1C(=O)c1cc(C)n(C)n1 (centres undefined)	28.4	13.5%	-2.2%	/	-4.8%	23.9%
COc1cccc(NS(=O)(=O)c2cc(-c3cnc(C4CC4)o3)ccc2C)c1	/	/	0.581µM*	/	0.92µM*	/
Cc1cccc(NC(=O)CSc2nnc3ccc(-c4cccnc4)nn23)c1	-4.8	0.8%	?	/	-22.7%	5.8%
N#Cc1c(-n2ncnc2-c2cccc(Cl)c2)sc2c1CCCCC2	/	/	-10.8%	/	-14.7%	/
COc1ccc(NS(=O)(=O)c2cccc(C(=O)NN=Cc3ccc(OC)c(O)c3)c2)cc1	20.5	-10.1%	-9.4%	13.3%	-10.1%	-10.0%
COc1cc(OC)cc(Oc2ccc(S(=O)(=O)N3CCCCC3)cc2[N+](=O)[O-])c1	-98.8*	-24.5%	?	-11.5%	?	-19.3%
CC(=O)N[C@@H](CC(=O)O)C(=O)O	-107.5*	-20.7%	1.9%	12.1%	-6.0%	-13.9%
COC(=O)c1ccc2nc(-c3ccc(OC)c(OC)c3)c(Cc3ccsc3)n2c1	-1.8	-7.4%	23.1µM*	/	16.4µM*	13.4%
Cc1ccc(-c2csc(NC(=O)CSc3nc(C)cc(=O)[nH]3)n2)cc1	34.3	9.2%	18.4µM*	?	18.4µM*	1.8%[9.24 µM]
COc1ccc(NC(=O)Cn2c(=O)n(-c3ccc(CC(=O)NCC4CCCO4)cc3)c(=O)c3ccccc32)c(OC)c1 (centres undefined)	/	/	1.1%	/	4.6%	/
CCn1[nH]c(=O)c(=Nc2c(C)n(C)n(-c3ccccc3)c2=O)cc1-c1ccc(Cl)cc1	-51.6*	-15.7%	?	-14.0%	-9.3%	-12.5%
C=CCc1cccc(/C=N/NC(=O)C[n+]2ccccc2)c1O	265.9	?	?	?	?	?
Cc1cc(C)cc(NC(=O)CSc2nc3[nH]ncc3c(=O)[nH]2)c1	0.8	?	?	3.5%	?	?
NC(=O)C1CCN(c2ncnc3c2c(-c2ccccc2)cn3-c2ccccc2)CC1	-18.1	0.5%	?	16.4µM*	?	1.9%
COc1ccc(CNC(=O)Cc2cccs2)cc1	8.9	-1.1%	6.8%	?	-0.3%	3.4%
N#Cc1c(Nc2ccccc2)s[nH]c1=O	?	-10.7%	8.2µM*	13.4%	8.2µM*	-26.7%
CCOc1ccccc1CNS(=O)(=O)c1ccc(-c2coc(C)n2)cc1	/	/	16.4µM*	/	16.4µM*	/
Cc1nn(-c2ccccc2)c(Cl)c1C(=O)NC1CCCCC1	-17.1	6.4%	-2.1%	-5.8%	8.8%	-0.9%
SMILES	IL1B secr inh	HT1080 IDH1KD tx	TDP1 cell noCPT	ELG1 DNA repair	TDP1 cell CPT	HT1080NT lethal
CN(C)c1ccc(N/C=C/C(=O)c2ccccc2)cc1	-10.7	?	11.2µM*	?	11.2µM*	8.91µM*
Cc1cccc(NC(=O)CCS(=O)(=O)c2ccc3c(c2)n(C)c(=O)c(=O)n3C)c1C	/	/	2.2%	/	1.1%	/
O=C(c1ccccc1)C(O)c1ccccc1 (centres undefined)	-19.8	/	7.5%	7.9%	14.9%	/
COc1ccc(CCNc2ncnc3sc(C(=O)N(C)C)c(C)c23)cc1OC	/	/	-14.8%	/	-7.5%[9.04 µM]	/
CCn1cc(C(=O)O)c(=O)c2cc(F)c(N3CCNCC3)nc21	29.8	5.6%	?	/	?	29.7%
COc1cccc2c1c(NC(=O)Nc1ccc(F)cc1F)nn2C	27.8	19.2%	2.7%	-1.8%	0.4%	1.8%
COC(=O)[C@@]1(C(C)C)N=C(c2cc(OC)c(OC)c(OC)c2)[C@]2(O1)C(=O)N(C)c1ccccc12	-15.6	2.4%	?	/	-22.6%	12.2%
CC(=O)Nc1ccc(NC(=O)c2ccc(Cl)c(S(=O)(=O)N3CCc4ccccc43)c2)cc1	20.4	2.0%	4.61µM*	/	?	-6.7%
